# Results as given in the supplement of paper PMC4466140.
# Tests used:
# Assay in all cases: SPOT peptide array binding signal intensity (averaged, normalized) (arbitrary units (background-subtracted, floor 0; scale differs between SH3 domains)); higher = stronger binding of the SH3 domain to the peptide
# [1] = biological target: AgAbp1
# Summary of the method: (§1)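 GST-fused SH3 domains from four yeast species were expressed in E. coli BL21(DE3), purified on glutathione Sepharose and incubated at 10 μg/ml overnight at 4°C in TBS-based blocking buffer on cellulose membranes carrying synthetic 15-mer peptides, with cysteines replaced by serines. Bound protein was detected with anti-GST antibody, an HRP anti-mouse secondary and luminol, then imaged and quantified with Genespotter. Binding signal is the normalized, background-subtracted spot intensity averaged over replicates, in arbitrary units that differ between domains.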
# [2] = biological target: AgBbc1
# Summary of the method: as §1
# [3] = biological target: AgBem1-D1
# Summary of the method: as §1
# [4] = biological target: AgBzz1-D1
# Summary of the method: as §1
# [5] = biological target: AgBzz1-D2
# Summary of the method: as §1
# [6] = biological target: AgCyk3
# Summary of the method: as §1
# [7] = biological target: AgFus1
# Summary of the method: as §1
# [8] = biological target: AgHof1
# Summary of the method: as §1
# [9] = biological target: AgHse1
# Summary of the method: as §1
# [10] = biological target: AgLsb1
# Summary of the method: as §1
# [11] = biological target: AgLsb4
# Summary of the method: as §1
# [12] = biological target: AgMyo5
# Summary of the method: as §1
# [13] = biological target: AgNbp2
# Summary of the method: as §1
# [14] = biological target: AgRvs167
# Summary of the method: as §1
# [15] = biological target: AgSho1
# Summary of the method: as §1
# [16] = biological target: AgSla1-D1-D2
# Summary of the method: as §1
# [17] = biological target: AgSla1-D3
# Summary of the method: as §1
# [18] = biological target: CaAbp1-D1
# Summary of the method: as §1
# [19] = biological target: CaAbp1-D2
# Summary of the method: as §1
# [20] = biological target: CaBbc1
# Summary of the method: as §1
# [21] = biological target: CaBem1-D1
# Summary of the method: as §1
# [22] = biological target: CaBzz1-D1
# Summary of the method: as §1
# [23] = biological target: CaBzz1-D2
# Summary of the method: as §1
# [24] = biological target: CaCyk3
# Summary of the method: as §1
# [25] = biological target: CaFus1
# Summary of the method: as §1
# [26] = biological target: CaHof1
# Summary of the method: as §1
# [27] = biological target: CaHse1
# Summary of the method: as §1
# [28] = biological target: CaLsb1
# Summary of the method: as §1
# [29] = biological target: CaLsb4
# Summary of the method: as §1
# [30] = biological target: CaMyo5
# Summary of the method: as §1
# [31] = biological target: CaNbp2
# Summary of the method: as §1
# [32] = biological target: CaRvs167
# Summary of the method: as §1
# [33] = biological target: CaRvs167-3
# Summary of the method: as §1
# [34] = biological target: CaSho1
# Summary of the method: as §1
# [35] = biological target: CaSla1-D1-D2
# Summary of the method: as §1
# [36] = biological target: CaSla1-D3
# Summary of the method: as §1
# [37] = biological target: ScAbp1
# Summary of the method: as §1
# [38] = biological target: ScBbc1
# Summary of the method: as §1
# [39] = biological target: ScBem1-D1
# Summary of the method: as §1
# [40] = biological target: ScBzz1-D1
# Summary of the method: as §1
# [41] = biological target: ScBzz1-D2
# Summary of the method: as §1
# [42] = biological target: ScCyk3
# Summary of the method: as §1
# [43] = biological target: ScFus1
# Summary of the method: as §1
# [44] = biological target: ScHof1
# Summary of the method: as §1
# [45] = biological target: ScHse1
# Summary of the method: as §1
# [46] = biological target: ScLsb1
# Summary of the method: as §1
# [47] = biological target: ScLsb2
# Summary of the method: as §1
# [48] = biological target: ScLsb3
# Summary of the method: as §1
# [49] = biological target: ScLsb4
# Summary of the method: as §1
# [50] = biological target: ScMyo3
# Summary of the method: as §1
# [51] = biological target: ScMyo5
# Summary of the method: as §1
# [52] = biological target: ScNbp2
# Summary of the method: as §1
# [53] = biological target: ScPex13
# Summary of the method: as §1
# [54] = biological target: ScRvs167
# Summary of the method: as §1
# [55] = biological target: ScSho1
# Summary of the method: as §1
# [56] = biological target: ScSla1-D1-D2
# Summary of the method: as §1
# [57] = biological target: ScSla1-D3
# Summary of the method: as §1
# [58] = biological target: SpAbp1-D1
# Summary of the method: as §1
# [59] = biological target: SpBbc1
# Summary of the method: as §1
# [60] = biological target: SpBzz1-D1
# Summary of the method: as §1
# [61] = biological target: SpBzz1-D2
# Summary of the method: as §1
# [62] = biological target: SpCyk3
# Summary of the method: as §1
# [63] = biological target: SpHof1
# Summary of the method: as §1
# [64] = biological target: SpHof1-2
# Summary of the method: as §1
# [65] = biological target: SpHof1-3
# Summary of the method: as §1
# [66] = biological target: SpHse1
# Summary of the method: as §1
# [67] = biological target: SpLsb1
# Summary of the method: as §1
# [68] = biological target: SpLsb4
# Summary of the method: as §1
# [69] = biological target: SpMyo1
# Summary of the method: as §1
# [70] = biological target: SpNbp2
# Summary of the method: as §1
# [71] = biological target: SpPex13
# Summary of the method: as §1
# [72] = biological target: SpRvs167
# Summary of the method: as §1
# [73] = biological target: SpSla1-D1-D2
# Summary of the method: as §1
# [74] = biological target: SpSla1-D3
# Summary of the method: as §1
binder,measurement,setting,value
STPQTMRQAPKRPDA,SPOT peptide array binding signal intensity,[1],≤ 0
same,SPOT peptide array binding signal intensity,[2],206
same,SPOT peptide array binding signal intensity,[3],540
same,SPOT peptide array binding signal intensity,[4],10
same,SPOT peptide array binding signal intensity,[5],20
same,SPOT peptide array binding signal intensity,[6],≤ 0
same,SPOT peptide array binding signal intensity,[7],34.5
same,SPOT peptide array binding signal intensity,[8],10.5
same,SPOT peptide array binding signal intensity,[9],122
same,SPOT peptide array binding signal intensity,[10],6.5
same,SPOT peptide array binding signal intensity,[11],≤ 0
same,SPOT peptide array binding signal intensity,[12],6
same,SPOT peptide array binding signal intensity,[13],1030
same,SPOT peptide array binding signal intensity,[14],0.833
same,SPOT peptide array binding signal intensity,[15],25
same,SPOT peptide array binding signal intensity,[16],4
same,SPOT peptide array binding signal intensity,[17],0.5
same,SPOT peptide array binding signal intensity,[18],≤ 0
same,SPOT peptide array binding signal intensity,[19],13
same,SPOT peptide array binding signal intensity,[20],1170
same,SPOT peptide array binding signal intensity,[21],174
same,SPOT peptide array binding signal intensity,[22],532
same,SPOT peptide array binding signal intensity,[23],105
same,SPOT peptide array binding signal intensity,[24],29
same,SPOT peptide array binding signal intensity,[25],202
same,SPOT peptide array binding signal intensity,[26],≤ 0
same,SPOT peptide array binding signal intensity,[27],83
same,SPOT peptide array binding signal intensity,[28],0.5
same,SPOT peptide array binding signal intensity,[29],283
same,SPOT peptide array binding signal intensity,[30],88
same,SPOT peptide array binding signal intensity,[31],653
same,SPOT peptide array binding signal intensity,[32],28.8
same,SPOT peptide array binding signal intensity,[33],1
same,SPOT peptide array binding signal intensity,[34],100
same,SPOT peptide array binding signal intensity,[35],198
same,SPOT peptide array binding signal intensity,[36],225
same,SPOT peptide array binding signal intensity,[37],2.5
same,SPOT peptide array binding signal intensity,[38],49.5
same,SPOT peptide array binding signal intensity,[39],8.5
same,SPOT peptide array binding signal intensity,[40],3
same,SPOT peptide array binding signal intensity,[41],26
same,SPOT peptide array binding signal intensity,[42],≤ 0
same,SPOT peptide array binding signal intensity,[43],39
same,SPOT peptide array binding signal intensity,[44],≤ 0
same,SPOT peptide array binding signal intensity,[45],72
same,SPOT peptide array binding signal intensity,[46],5.5
same,SPOT peptide array binding signal intensity,[47],5
same,SPOT peptide array binding signal intensity,[48],300
same,SPOT peptide array binding signal intensity,[49],35
same,SPOT peptide array binding signal intensity,[50],196
same,SPOT peptide array binding signal intensity,[51],72.5
same,SPOT peptide array binding signal intensity,[52],2290
same,SPOT peptide array binding signal intensity,[53],339
same,SPOT peptide array binding signal intensity,[54],39.7
same,SPOT peptide array binding signal intensity,[55],171
same,SPOT peptide array binding signal intensity,[56],736
same,SPOT peptide array binding signal intensity,[57],540
same,SPOT peptide array binding signal intensity,[58],≤ 0
same,SPOT peptide array binding signal intensity,[59],5
same,SPOT peptide array binding signal intensity,[60],116
same,SPOT peptide array binding signal intensity,[61],11
same,SPOT peptide array binding signal intensity,[62],6
same,SPOT peptide array binding signal intensity,[63],25
same,SPOT peptide array binding signal intensity,[64],38.8
same,SPOT peptide array binding signal intensity,[65],≤ 0
same,SPOT peptide array binding signal intensity,[66],190
same,SPOT peptide array binding signal intensity,[67],≤ 0
same,SPOT peptide array binding signal intensity,[68],384
same,SPOT peptide array binding signal intensity,[69],325
same,SPOT peptide array binding signal intensity,[70],266
same,SPOT peptide array binding signal intensity,[71],51
same,SPOT peptide array binding signal intensity,[72],25.8
same,SPOT peptide array binding signal intensity,[73],1.5
same,SPOT peptide array binding signal intensity,[74],182
